Results on 36 compounds are retold here after PubChem BioAssay.

Molecules are shown by their SMILES.

The target of the test is Follistatin-related protein 3 (Homo sapiens) (UniProt O95633). The experiment in a line: FSTL3 binders on small-molecule microarrays, primary screen, biochemical, small-molecule microarray, 635 nm fluorescence (AID 1105).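 Further: score merges emission near 667 nm and signal to noise per printed spot across three slides.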 The settings on record: FSTL3 binding, higher = more signal.
Chain of Follistatin-related protein 3 (Homo sapiens) (O95633 whole entry, looked up): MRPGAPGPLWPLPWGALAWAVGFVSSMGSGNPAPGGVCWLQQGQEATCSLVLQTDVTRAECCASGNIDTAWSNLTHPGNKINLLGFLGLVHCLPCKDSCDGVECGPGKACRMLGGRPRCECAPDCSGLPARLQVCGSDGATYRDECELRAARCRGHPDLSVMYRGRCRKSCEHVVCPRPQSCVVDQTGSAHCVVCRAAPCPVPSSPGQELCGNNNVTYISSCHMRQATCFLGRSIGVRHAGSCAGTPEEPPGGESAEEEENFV
`CC(C)C(O)C1C=CC2C(=O)N(C)C(=O)C2N1Nc1ccccc1` (stereo unspecified) came in with a composite z-score of 0.439.
`Cc1c(NC(=O)/C(C#N)=C/C=C/c2ccc(N(C)C)cc2)c(=O)n(-c2ccccc2)n1C` yielded a composite z-score of 0.788.
On to `COc1cc(CO)cc(I)c1O[C@H]1C=C(C(=O)NCCO)C[C@@H](N(Cc2ccc(F)cc2)C(=O)C2CCCO2)[C@@H]1O` (stereo partly specified), for which the composite z-score is 0.203.
For `O=C1C[C@@](C(=O)NCC(F)(F)F)(c2ccc([N+](=O)[O-])cc2)[C@@H](c2ccc(CO)cc2)N1C1CCCCC1` the value was 1.03.
For `COC(=O)Cn1c(C(=O)N2CCCC2)cc2c1C[C@H]1CN(C(=O)c3ccccc3)[C@@](Cc3ccc(F)cc3)(C(=O)OC)[C@@H]21` the value was 0.412; for `O=C(CS)NCCCCCCNC(=O)[C@H]1C[C@H]2C(=O)N[C@@H](Cc3ccccc3)C(=O)N2[C@H]1c1cccc(OCCO)c1`, 1.52; for `COc1cc2c(cc1OC)CN(C(=O)[C@H]1[C@@H]3C(=O)O[C@@H](c4ccccc4)[C@@H](c4ccccc4)N3[C@@H](c3ccc(OCCO)cc3)[C@]13C(=O)Nc1ccc(C#CC4(O)CCCCCC4)cc13)CC2`, 1.33.
For `O=C1O[C@H](c2ccccc2)[C@H](c2ccccc2)N2[C@H]1[C@@H](C(=O)O)[C@]1(C(=O)Nc3ccccc31)[C@H]2c1ccc(O)cc1` the value was -0.532; for `CC(=O)N1Cc2ccccc2C[C@]2(N=C(c3ccc(OCCCO)cc3)O[C@@H]2c2ccccc2)C1=O`, 0.33; for `Cc1ccc(S[C@]2(C(=O)O)CC(=O)N(Cc3ccccc3Cl)[C@@H]2c2ccc(CO)cc2)cc1`, -1.1.
In the case of `COc1c(C)cc(-c2cc3c(c(-c4ccccc4)n2)[Si](C(C)C)(C(C)C)OC3)cc1C`, the composite z-score was -0.355.
For `O=C(CCCCCCC(=O)Nc1ccccc1)N/N=C/c1ccccc1` the value was -0.41; for `CCOC(=O)C[C@H]1[C@H](OC(=O)Cc2ccc3c(c2)OCO3)[C@@H](NC(=O)C2CCCCC2)c2cc(OCCCO)ccc2N1C(=O)c1ccc2ccccc2n1`, 1.18.
With `O=C(NC1CC1)[C@@H]1c2ccccc2C(=O)N(Cc2ccccc2)[C@H]1c1ccc(CO)cc1` the figure was -0.298; with `NC(N)=NCc1cn(CCc2c[nH]c3ccccc23)nn1`, 1.12; with `COCCCNC(=O)[C@@]1(Sc2ccc(C)cc2)CC(=O)N(Cc2cc(C(F)(F)F)cc(C(F)(F)F)c2)[C@@H]1c1ccc(CO)cc1`, 1.01.
With `O=C1O[C@@H](c2ccccc2)[C@@H](c2ccccc2)N2[C@@H](c3ccc(O)cc3)[C@]3(C(=O)Nc4ccc(C#CC5=CCCCC5)cc43)[C@@H](C(=O)N3CCN(c4ncccn4)CC3)[C@H]12` the figure was 0.872; with `COCCOC(=O)N1C(=O)[C@@]2(c3cc(C#CC4=CCCCC4)ccc31)[C@H](c1ccccc1OCCO)N1[C@H](c3ccccc3)[C@H](c3ccccc3)OC(=O)[C@H]1[C@@H]2C(=O)N1CCc2cc(OC)c(OC)cc2C1`, 1.4; with `CC[C@H]1C2=C3C(CC[C@H]4C(OCc5ccc(F)cc5C(F)(F)F)OC[C@](C)([C@@H]34)N(C(=O)OC(C)(C)C)C2)C2COC(=O)OCC21` (stereo partly specified), 0.719.
For `CO[C@H]1O[C@H](CO)[C@@H](OC(=O)Nc2ccccc2-c2ccccc2)[C@H](OC(=O)Nc2ccc3c(c2)OCO3)[C@@H]1OC(=O)Nc1ccc2c(c1)OCO2`, the composite z-score worked out at 1.44.
For `COCCCNC(=O)[C@@]1(Sc2ccc(C)cc2)CC(=O)N(C2Cc3ccccc3C2)[C@@H]1c1ccc(CO)cc1I` the value was -1.58.
`Cc1ccc(S[C@]2(C(=O)NCc3ccccc3)CC(=O)N(C(C)C)[C@@H]2c2ccc(CO)cc2I)cc1` had a composite z-score of -1.04.
For `CC(C)C(O)C1C=CC2C(=O)N(C)C(=O)C2N1N(c1ccccc1)c1ccccc1` (stereo unspecified) the value was -0.49; for `O=C1OCC=C[C@H]2OC34C=CCN(Cn5nnc6ccccc65)C(=O)[C@H]3N(CCCCCCO)C(=O)[C@@H]4[C@@H]12` (stereo partly specified), -1.02.
With `COC(=O)[C@@]1(Cc2ccccc2)[C@H]2c3cc(C(=O)N4CCCC4)n(Cc4cc(F)cc5c4OCOC5)c3C[C@H]2CN1C(=O)c1ccccc1` the figure was 0.286; with `O=C(O)[C@H](Cc1ccccc1)n1cc(-c2ccccn2)nn1`, 0.333; with `CN(C)CCCNC(=O)[C@@]1(c2ccc([N+](=O)[O-])cc2)CC(=O)N(CC23CC4CC(CC(C4)C2)C3)[C@@H]1c1ccc(CO)cc1`, 0.996.
For the compound `CCOC(=O)C[C@H]1[C@H](OC(=O)c2ccc(-c3ccccc3)cc2)[C@@H](NC(=O)c2ccc3ccccc3n2)c2cc(OCCCO)ccc2N1C(=O)c1ccccc1`, the composite z-score worked out at 1.09.
For `CCOC(=O)C1=CC[C@@H](c2ccccc2)N(S(=O)(=O)c2ccc(C)cc2)C1` the value was 0.36.
For `CCOC(=O)[C@H]1C/C=C/C[C@H](C(=O)OCC)C(=O)O[C@H]2[C@@H](OC)O[C@H](CO)[C@@H](OC(=O)Nc3ccc(OC)cc3)[C@@H]2OC1=O` the value was 1.29; for `COC(=O)[C@H](Cc1ccccc1)N1CC(/C=C/C2CC2)=C[C@@H]1[C@@H](O)Cc1ccccc1`, 1.4.
For `Cc1ccc(F)cc1S(=O)(=O)N[C@@H]1CCN(Cc2ccc(Oc3ccccc3)cc2)C1` the value was 0.626.
Regarding `COCCOC(=O)N1C(=O)[C@@]2(c3cc(C#Cc4ccc(OC)cc4)ccc31)[C@H](C(=O)NC[C@H](O)c1ccccc1)[C@H]1C(=O)O[C@H](c3ccccc3)[C@H](c3ccccc3)N1[C@@H]2c1ccc(O)cc1`, the composite z-score was found to be 1.41.
With `CN(C)CCCNC(=O)[C@@H]1c2ccccc2C(=O)N(CC23CC4CC(CC(C4)C2)C3)[C@H]1c1ccc(CO)cc1` the figure was 1.15; with `CCOC(=O)[C@@H]1[C@@H]2C(=O)N(CC)C(=O)[C@@H]2C[C@@H]1Sc1ccccc1`, 0.446.
For `CC(C)C(=C=CC[C@@H](O)c1ccccc1OCCO)C[C@@H](O)COCc1ccccc1` the value was 0.589.
